# From publication PMC7819943, “Rice protein-binding microarrays: a tool to detect cis-acting elements near promoter regions in rice”
# In all, about 35,000 sequences were measured (“fluorescence intensity (a.u.)”: median about 10,000, highest 2% from about 52,000 on). What follows is part of a selection rich in the highest values, with near analogues and random picks from the rest.
# Target: T1, OsWOX13 (Oryza sativa, UniProt Q5QMM3 1-267)
# T1 sequence: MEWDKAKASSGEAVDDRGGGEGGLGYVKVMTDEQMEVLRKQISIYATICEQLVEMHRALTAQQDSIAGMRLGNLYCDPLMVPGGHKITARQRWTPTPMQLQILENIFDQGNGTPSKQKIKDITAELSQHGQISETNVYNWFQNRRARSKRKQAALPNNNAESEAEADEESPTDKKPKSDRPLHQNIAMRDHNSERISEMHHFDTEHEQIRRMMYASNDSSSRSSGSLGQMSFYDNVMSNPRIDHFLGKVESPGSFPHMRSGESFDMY
# Assay: protein-binding microarray (RPBM); PBS, 2% BSA, 51.3 ng/ul salmon testes DNA, 50 uM zinc acetate, 200 nM TF, 25 C, 1 h; high values mean tight binding
# Conditions: protein: recombinant; tags: N-terminal polyhistidine and DsRed monomer fusion (pET32a); label: CyDye5-dUTP incorporated in the synthesized complementary strand; 3' TTTTT single-stranded linker to array surface; dsDNA, one strand shown
# In short: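 Transcription factors, each fused N-terminally to a polyhistidine tag and DsRed, were expressed in E. coli BL21-CodonPlus and purified on Ni–NTA. A custom Agilent array was made double-stranded by primer extension with Cy5-dUTP and blocked with 2% BSA. It was incubated with 200 nM protein in PBS, 2% BSA, salmon testes DNA and 50 µM zinc acetate at 25 °C for 1 h, then washed. The binding signal is per-feature fluorescence intensity (arbitrary units) read on an Axon 4000B scanner.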
row,Sequence,binding signal
1,AATAAAACTTACATGAGTTAATTGAGTGAGAAATTAATTCCGGAGTCACCTAGTGCAG,4550 fluorescence intensity (a.u.)
2,ATGTAAATTACTTTTAGGCTTTATTGAATTACTTTTATATCGGAGTCACCTAGTGCAG,7630 fluorescence intensity (a.u.)
3,CCCTCGCCTGGGCCGATCCCCATACATCCCGCGAGCGCGACGGAGTCACCTAGTGCAG,3440 fluorescence intensity (a.u.)
4,CCCTATCAATTACCTTCACTATCATATTAATCATTGTAGGCGGAGTCACCTAGTGCAG,24100 fluorescence intensity (a.u.)
5,TTAATTAACGCGATTAATTAGCCGCAAATCTCAATCCAGGCGGAGTCACCTAGTGCAG,53200 fluorescence intensity (a.u.)
6,AGTTAATAACAAGAAATTATTCATTTAAATTTAGGGCAAACGGAGTCACCTAGTGCAG,9460 fluorescence intensity (a.u.)
7,GTACTAGTATTATTGATTGATACACTTGTGATGTCATGCCCGGAGTCACCTAGTGCAG,30900 fluorescence intensity (a.u.)
8,ATCGTAGTGTAATTACACTGTAACTTATATGTAATTACACCGGAGTCACCTAGTGCAG,12100 fluorescence intensity (a.u.)
9,GTTGATGTGATGGAAAATGACTGAAGATTGGATCTAAACTCGGAGTCACCTAGTGCAG,31100 fluorescence intensity (a.u.)
10,TTACCAAATTTCACTGTTAACAGCGGTGCGTGGGTATTGACGGAGTCACCTAGTGCAG,6390 fluorescence intensity (a.u.)
11,TATAGTGCAGATTTTGAAATTGATGAGTGCACGTTTGGGCCGGAGTCACCTAGTGCAG,6560 fluorescence intensity (a.u.)
12,AGCTAGCTTTGACTAATCAATCAGCAGCTAATTTCAGTCTCGGAGTCACCTAGTGCAG,13700 fluorescence intensity (a.u.)
13,TGCTAATGATGGATTAATTAGGCTTAATAAATTCGTCTCGCGGAGTCACCTAGTGCAG,54700 fluorescence intensity (a.u.)
14,GTTTAGGACCTTTGATTTGTTGGTGACAGAACCCAAGGCGCGGAGTCACCTAGTGCAG,6360 fluorescence intensity (a.u.)
15,AATGATGGAGGATAATTTATATGCTAAATTATAAACTTGTCGGAGTCACCTAGTGCAG,57700 fluorescence intensity (a.u.)
16,AATTAATCATGCAATAAAACAAATTTCGTTTTGCGTGCTACGGAGTCACCTAGTGCAG,6310 fluorescence intensity (a.u.)
17,TGCCCTTACCTGTGGTTTCTCCCGCGGCGGCGGGGTGGAGCGGAGTCACCTAGTGCAG,65500 fluorescence intensity (a.u.)
18,TACTAATTTTGAATTTAGAGCTATTAACCAATAAATTGTTCGGAGTCACCTAGTGCAG,12200 fluorescence intensity (a.u.)
19,TTCACTAATCAATCAACTTAATTTGCTCTGTCAATGTGCACGGAGTCACCTAGTGCAG,61700 fluorescence intensity (a.u.)
20,ATATGATCGTATAATTAAATGAGATCATGATTAAGTGGAGCGGAGTCACCTAGTGCAG,16400 fluorescence intensity (a.u.)
21,AGCAAAATTAACACCGCAATTTGAGCCGGTTACTTCTTTCCGGAGTCACCTAGTGCAG,4830 fluorescence intensity (a.u.)
22,AAAACAGTTTGATTAGCTTTCTGTCGAATCTGTCATGCATCGGAGTCACCTAGTGCAG,16500 fluorescence intensity (a.u.)
23,AGTAATTTAAACACGAAAACATTTCTTATTGACAAGAATACGGAGTCACCTAGTGCAG,4230 fluorescence intensity (a.u.)

row,Sequence,binding signal
1,GTGATTTTGTTAAACTTAGGCTGCTTGTTTCATCAATTGCCGGAGTCACCTAGTGCAG,3740 fluorescence intensity (a.u.)
2,TTTTAAACTAATACTTAATTAATCATATATTAATTAGGTACGGAGTCACCTAGTGCAG,19200 fluorescence intensity (a.u.)
3,AATTAATTATCATCATTACCGCAAATTCTCAAAAGTCAGGCGGAGTCACCTAGTGCAG,41200 fluorescence intensity (a.u.)
4,GGAAATTTAACTATTTGCCACTTTTAGGTTTATCAATTATCGGAGTCACCTAGTGCAG,4880 fluorescence intensity (a.u.)
5,GATTGGTCATAATTATATATATATATTACTTCCTAATCACCGGAGTCACCTAGTGCAG,6390 fluorescence intensity (a.u.)
6,TTTCAGCACATCATTCCAATTTCAATCATATTTCCAAACTCGGAGTCACCTAGTGCAG,4200 fluorescence intensity (a.u.)
7,AATAACACAATTGTTGATAATTGTTGGATTACTTTGTGAGCGGAGTCACCTAGTGCAG,16000 fluorescence intensity (a.u.)
8,ACTTGACAGCCCTAATTGATCTTATTACATGCAGAGGATCCGGAGTCACCTAGTGCAG,56300 fluorescence intensity (a.u.)
9,TCTCTATAATTAAACATTCCAATTTCGAAAATGTTGTTAGCGGAGTCACCTAGTGCAG,8580 fluorescence intensity (a.u.)
10,TTAATAATTATTGTAAAATTTAATTTATATTTATTTGAATCGGAGTCACCTAGTGCAG,22600 fluorescence intensity (a.u.)
11,GTGACTGATTGACAGTATCAACCATCTAGTGTTAAGATAGCGGAGTCACCTAGTGCAG,52800 fluorescence intensity (a.u.)
12,TTTGATTCTTTTAAATTAAATAATTTTAAAGTCATTGATACGGAGTCACCTAGTGCAG,21100 fluorescence intensity (a.u.)
13,TGATTTCATGATTGATAGCTACATATCTTAGTTTCACACCCGGAGTCACCTAGTGCAG,40200 fluorescence intensity (a.u.)
14,TGAAAATTTTGTCGGAAATTTATCAGTGTATCAACTGTCTCGGAGTCACCTAGTGCAG,6470 fluorescence intensity (a.u.)
15,GTCTCTGTCTCTCGCTCTGATTGAAGTGTTCTGCTGCCATCGGAGTCACCTAGTGCAG,20400 fluorescence intensity (a.u.)
16,CAGAATTGAGAGTTCACATATCCTCAGTGGTCAGAGTTCACGGAGTCACCTAGTGCAG,6100 fluorescence intensity (a.u.)
17,ATGTGAAATTGAATGCAGTAGTATGCACATGAAACTTGGGCGGAGTCACCTAGTGCAG,11300 fluorescence intensity (a.u.)
18,CACAATTTAATATGGTTATAATTGTAATCTCACATATCCTCGGAGTCACCTAGTGCAG,7610 fluorescence intensity (a.u.)
19,TTGGTGTAATTGACATGCGGGCCCACAATTTTATTATTTTCGGAGTCACCTAGTGCAG,23800 fluorescence intensity (a.u.)
20,TGGTGGTGGTGGTGGTAGGGTTAGGGGTAGGAGGGGTCTCCGGAGTCACCTAGTGCAG,8890 fluorescence intensity (a.u.)
21,TCTAGCTATTAATTTGCTCTCATTTATAACTTAGCCGCTACGGAGTCACCTAGTGCAG,6390 fluorescence intensity (a.u.)
22,AATAATTGAATATATTTTCATAATAAATGTGTGTTGAGTTCGGAGTCACCTAGTGCAG,38400 fluorescence intensity (a.u.)
